Most compounds without a hit are left out; they make up all but 0.97% or so of the library.
FadD28 FP inh: inhibitors of Mycobacterium tuberculosis FadD28 bisubstrate binding; FadD28 bisubstrate probe binding, fluorescence polarization; 0.22% of 360,000 active; inhibition, % at 12.5 µM; in the data active means inhibition above about 8.5%, passing the limit was not always enough
UGM FP inh: Mtb UDP-galactopyranose mutase inhibition; P9WIQ1; purified UGM, fluorescence polarization probe displacement; inhibition, % at 10 µM; 0.06% of 320,000 active; AID 504406; in the data active means inhibition above about 10%, passing the limit was not always enough
Mtb BioA inh: blocks M. tuberculosis BioA enzyme activity; purified M. tuberculosis BioA enzyme, plate reader; inhibition, % at 9.99 µM; 0.096% of 360,000 active; AID 602481; in the data active means inhibition above about 40%
Rv3671c protease: inhibits the M. tuberculosis serine protease Rv3671c; P9WHR9; inhibition, % at 5.96 µM; 0.048% of 320,000 active; AID 2606; in the data active means inhibition above about 38%;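 further: extracellular domain of Rv3671c used as enzyme; 0% = enzyme with DMSO and 100% = no enzyme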
TcdB GH inh: inhibitors of Clostridioides difficile toxin B glycohydrolase. TcdB glycohydrolase enzymatic assay, plate reader. inhibition, % at 9.99 µM. P18177. AID 652162. 0.24% of 350,000 active; in the data active means inhibition above about 10%
RecA intein inh: Mtb RecA intein splicing inhibition | P9WHJ3 | 0.75% of 290,000 active | inhibition, % (test concentration not listed) | cell-free RecA intein splicing, fluorescence; in the data active means inhibition above about 30%;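 further: 0% = vehicle wells and 100% = reference inhibitor control wells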
Target sequence (P9WHJ3 whole entry, looked up): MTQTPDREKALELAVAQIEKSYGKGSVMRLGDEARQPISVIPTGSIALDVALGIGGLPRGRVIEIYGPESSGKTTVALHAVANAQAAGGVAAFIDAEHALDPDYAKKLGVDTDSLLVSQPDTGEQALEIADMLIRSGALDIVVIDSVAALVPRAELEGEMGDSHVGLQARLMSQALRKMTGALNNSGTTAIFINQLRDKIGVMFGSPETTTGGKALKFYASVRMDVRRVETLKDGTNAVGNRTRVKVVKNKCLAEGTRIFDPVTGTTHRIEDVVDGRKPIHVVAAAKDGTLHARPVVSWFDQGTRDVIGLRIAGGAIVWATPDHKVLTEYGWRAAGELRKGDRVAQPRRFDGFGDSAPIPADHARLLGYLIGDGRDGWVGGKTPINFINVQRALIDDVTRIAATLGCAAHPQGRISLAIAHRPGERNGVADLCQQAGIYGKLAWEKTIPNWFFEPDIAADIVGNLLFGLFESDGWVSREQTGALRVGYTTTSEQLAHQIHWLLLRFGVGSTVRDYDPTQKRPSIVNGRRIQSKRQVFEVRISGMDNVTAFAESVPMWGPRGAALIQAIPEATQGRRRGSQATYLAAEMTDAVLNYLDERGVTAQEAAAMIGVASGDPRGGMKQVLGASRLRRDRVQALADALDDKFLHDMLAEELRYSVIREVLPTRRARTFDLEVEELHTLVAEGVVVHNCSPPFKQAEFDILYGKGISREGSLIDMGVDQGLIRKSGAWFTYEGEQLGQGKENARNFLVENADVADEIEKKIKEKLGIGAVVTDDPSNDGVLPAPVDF
Active calls of the source: *.

For O=C(Nc1ccc(Cl)cc1)N[C@H]1CC[C@@H](CCn2cc(Cc3ccccc3)nn2)O[C@H]1CO the results were Mtb BioA inh 0 and TcdB GH inh -2.
O=C(COC(=O)c1ccc(F)cc1F)c1ccc[nH]1 was read as FadD28 FP inh 1, Mtb BioA inh 0 and TcdB GH inh 10*.
`CN(C)c1ccc2c(c1)[C@H]1C[C@@H](CC(=O)N3CCCCC3)O[C@@H](CO)[C@H]1O2` gave TcdB GH inh -41.
Screening Cc1cc(C)n(C2CC(=O)N(c3ccccc3)C2=O)n1 (stereo unspecified) returned FadD28 FP inh 1, UGM FP inh 1, Mtb BioA inh -1, Rv3671c protease 3, TcdB GH inh 1 and RecA intein inh 4.
C/C=C/c1cnc2c(c1)C(=O)N([C@H](C)CO)C[C@H](C)[C@H](CN(C)C(=O)Nc1c(C)noc1C)O2 was read as Mtb BioA inh -1.
Screening COc1cc2c3nnc(-c4ccccc4)c-3cn(Cc3ccccc3F)c2cc1OC returned UGM FP inh 11*, Rv3671c protease 0 and RecA intein inh -56.
`COc1ccc(CCNC(=O)CCCn2nc(C)n3ccnc3c2=O)cc1OC` gave FadD28 FP inh 0, UGM FP inh 3, Mtb BioA inh 0, Rv3671c protease 0, TcdB GH inh 14* and RecA intein inh -1.
O=C(NNC(=O)c1ccc([N+](=O)[O-])cc1)c1ccc(NS(=O)(=O)c2cccs2)cc1 was read as FadD28 FP inh 19*, UGM FP inh -2, Mtb BioA inh 0, Rv3671c protease -7 and TcdB GH inh 0.
For COc1cc(/C=C2/C(=O)NN(c3ccc(Cl)cc3)C2=O)cc(OC)c1O the results were FadD28 FP inh 8.9*, UGM FP inh -16, Mtb BioA inh 3, Rv3671c protease -6, TcdB GH inh 5 and RecA intein inh 10.
Screening Cc1[nH][nH]c(=O)c1[C@@H](c1ccccc1[N+](=O)[O-])C(C#N)C#N returned FadD28 FP inh -1, UGM FP inh 0, Rv3671c protease -2, TcdB GH inh 1 and RecA intein inh 62*.
For CC(=O)NC(Cc1ccccc1)C(=O)Oc1ccc2ccccc2c1 (stereo unspecified) the results were FadD28 FP inh -2, Mtb BioA inh -1 and TcdB GH inh 10*.
C[C@@H]1CN([C@@H](C)CO)C(=O)c2cccc(NC(=O)c3nc4ccccc4s3)c2O[C@H]1CN(C)Cc1ccc2c(c1)OCO2 was read as TcdB GH inh 0.
`CCOC(=O)C1=C(Cc2ccc(C)cc2)C(=O)c2ccccc2C1=O` gave UGM FP inh -1, Rv3671c protease -31, TcdB GH inh 0 and RecA intein inh 61*.
For COc1ccc(C(NC(C)=O)c2cc(Cl)c3cccnc3c2O)cc1 (stereo unspecified) the results were FadD28 FP inh 1, UGM FP inh -1, Mtb BioA inh -5, Rv3671c protease 11, TcdB GH inh 11* and RecA intein inh -2.
Screening COc1cc(/C=C(\C#N)C(=O)Nc2ccc3c(c2)OCCO3)ccc1O returned FadD28 FP inh -1, UGM FP inh -2, Rv3671c protease 4, TcdB GH inh 15* and RecA intein inh 32*.
For NS(=O)(=O)c1ccc(CNC(=O)C(Cc2ccccc2)NS(=O)(=O)c2ccccc2F)cc1 (stereo unspecified) the results were FadD28 FP inh 16*, UGM FP inh -4, Rv3671c protease -1, TcdB GH inh 1 and RecA intein inh 1.
`CCC(=O)Nc1ccc2c(c1)OC[C@H](C)N(CC1CC1)C[C@H](C)[C@@H](OC)CN(C)C2=O` gave TcdB GH inh 1.
`CC(=O)OCCNc1cc(Sc2nc3ccccc3[nH]2)c2nonc2c1[N+](=O)[O-]` gave FadD28 FP inh -1, UGM FP inh 1, Rv3671c protease -1 and RecA intein inh 14.
Screening CCOC(=O)N1CC=C2C(C#N)=C(N)C(C#N)(C#N)[C@H](c3ccc(OCC)c(OCC)c3)[C@H]2C1 returned FadD28 FP inh -2, UGM FP inh 1, Mtb BioA inh 10, Rv3671c protease 3, TcdB GH inh 0 and RecA intein inh 8.
For COC(=O)c1c(C)oc2ccc(N(C(=O)c3ccncc3)S(=O)(=O)c3ccc(C)cc3C)cc12 the results were FadD28 FP inh -1, UGM FP inh -2, Rv3671c protease -19 and RecA intein inh 56*.
For Oc1c(C=C2N=c3ccccc3=N2)sc(=S)n1-c1ccc(F)cc1 the results were FadD28 FP inh -1, UGM FP inh -4, Mtb BioA inh -4, Rv3671c protease -2 and RecA intein inh 0.
For Cc1ccc(C2=NS(=O)(=O)N(C)C(C(=O)NCc3ccccn3)=C2)cc1 the results were FadD28 FP inh -4, UGM FP inh -2, Mtb BioA inh -2, Rv3671c protease 2, TcdB GH inh 6 and RecA intein inh -4.
